Measured values reported in PubChem BioAssay (EPA / NIEHS).
Results filed as inconclusive are left out. Where a structure was tested more than once in an assay, its records may differ in their call. Calls of active or inactive are those of the source. The calls were made as follows: active = hit-call score of the fitted dose curve at least 0.9, where 1 is the maximum; inconclusive = response in the unintended direction; inactive = score below 0.9.

These compounds were tested against Cellular tumor antigen p53 (Homo sapiens) (UniProt P04637) (assay: TOX21_p53_BLA_p4_ratio: Tox21 HCT-116 p53 Agonism Beta-lactamase Assay, Ratio, Phase 4 (AID 2283601)).
Chain of Cellular tumor antigen p53 (Homo sapiens) (P04637 whole entry, looked up, the tested form may be a part): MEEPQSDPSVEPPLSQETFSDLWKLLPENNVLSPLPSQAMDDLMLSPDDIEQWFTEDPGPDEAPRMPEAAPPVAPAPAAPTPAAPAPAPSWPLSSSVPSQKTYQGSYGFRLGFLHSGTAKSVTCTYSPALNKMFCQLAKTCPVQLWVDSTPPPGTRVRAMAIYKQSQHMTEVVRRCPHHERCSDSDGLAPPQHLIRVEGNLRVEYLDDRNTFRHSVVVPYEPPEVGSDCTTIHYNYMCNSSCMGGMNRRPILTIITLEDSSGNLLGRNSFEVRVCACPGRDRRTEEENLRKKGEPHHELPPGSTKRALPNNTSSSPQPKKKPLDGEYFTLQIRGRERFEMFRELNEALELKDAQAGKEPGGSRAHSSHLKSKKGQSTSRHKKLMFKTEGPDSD
Source text: TOX21_p53_BLA_p4 is a cell-based, single-readout assay that uses HCT116, a human intestinal cell line, […] in a 1536-well plate.TOX21_p53_BLA_p4_ratio is an assay readout measuring reporter gene via receptor activity and designed using inducible reporter (beta lactamase induction) detected with GAL4 b-lactamase reporter gene. The signal is derived from the ratio of cleaved (ch2) to uncleaved (ch1)reporter gene substrate used as the measure of target activity.Data from the assay component TOX21_p53_BLA_p4_ratio was analyzed into 1 assay endpoint. This assay endpoint, TOX21_p53_BLA_p4_ratio, was analyzed in the positive analysis fitting direction relative to DMSO as the negative control and baseline of activity. Using a type of inducible reporter, gain-of-signal activity can be used to understand changes in the reporter gene as they relate to the gene TP53. Furthermore, this assay endpoint can be referred to as a primary readout, because this assay has produced multiple assay endpoints where this ratio serves a reporter gene function to understand target activity. To generalize the intended target to other relatable targets, this assay endpoint is annotated to the DNA binding intended target family, where the subfamily is tumor suppressor.
Thawing Method: Place 14 mL of pre-warmed thaw medium into a 15 mL of conical tub. Remove the vial of cells to be thawed from liquid nitrogen and thaw rapidly by placing at 37C in a water bath with gentle agitation for 1-2 minutes. Decontaminate the vial by wiping with 70% ethanol before opening in a biological safety cabinet. Transfer the vial contents drop-wise into 14 mL of thaw medium in a sterile 15-mL conical tub. Centrifuge cells at 900 rpm for 4 minutes and resuspend in thaw medium. Transfer contents to the T75 tissue culture flask containing Thaw Medium and place flask in a humidified 37C/5% CO2 incubator. Switch to growth medium at first passage.Propagation Method: Aspirate medium, rinse once in DPBS, add 0.25% Trypsin/EDTA and swirl to coat the cell evenly. Add an equal volume of Growth Medium to inactivate Trypsin after 2-3 minutes incubation at 37C. Centrifuge cells at 900 rpm for 4 minutes and resuspend in growth medium. Cell should be passage or fed at least twice a week.Assay Protocol: Harvest cells from culture in growth medium and resuspend in assay medium. 2.2 Dispense 4000 cells/5 uL/well into 1536-well black/clear bottom plates using a Multidrop dispenser. After the cells were incubated at 37C for 5 hours, 23 nL of compounds dissolved in DMSO were transferred to the assay plate by a PinTool resulting in a 217-fold dilution. Incubate the plates for 16 hours at 37C, 5% CO2. Add 1 uL of 6X LiveBLAzer FRET B/G (CCF4-AM) Substrate Mixture to each well using a BioRAPTR dispenser and incubate the plates at room temperature for 2 hours. Measure fluorescence intensity at 460 and 530 nm emission and 405 nm excitation by an Envision detector. Data is expressed as the ratio of 460nm/530nm emissions. Add 4 uL of Cell-titer Glo to each well using BioRAPTR and incubate the plates at room temperature for 2 hours. Measure fluorescence intensity by a VewLux plate reader.
In the case of CCNP(=S)(OC)O/C(C)=C/C(=O)OC(C)C (stereo not given), the outcome is reported as “inactive”.
CCOP(=O)(OCC)Oc1nc(Cl)c(Cl)cc1Cl was tested, and the AC50 was 61.7 µM (active).
For Cn1c(-c2ccccc2)cc(-c2ccccc2)[n+]1C, the outcome was “inactive”.
With CC1(C)CCC(=Cc2ccc(Cl)cc2)C1(O)Cn1cncn1 (stereo not given) the outcome was “inactive”.
For Nc1c(Cl)c(Cl)nc(C(=O)O)c1Cl, the outcome was “inactive”.
In the case of CCOc1nc(C(Cl)(Cl)Cl)ns1, the outcome is reported as “inactive”.
With CS(=O)(=O)c1ccc(C(=O)C2C(=O)CCCC2=O)c([N+](=O)[O-])c1 the outcome was “inactive”.
COCC(C)N(C(=O)CCl)c1c(C)csc1C (stereo not given) was tested, and the outcome was “inactive”.
O=c1n(Cl)c(=O)n(Cl)c(=O)n1Cl was tested, and the outcome was “inactive”.
With COCC(=O)N(c1c(C)cccc1C)C(C)C(=O)OC (stereo not given) the outcome was “inactive”.
CCOc1nc(F)cc2nc(S(=O)(=O)Nc3c(Cl)cccc3Cl)nn12 was tested, and the outcome was “inactive”.
For Cc1c(COC(=O)[C@@H]2[C@H](/C=C(\Cl)C(F)(F)F)C2(C)C)cccc1-c1ccccc1, the outcome was “inactive”.
With COP(=S)(OC)SCn1nnc2ccccc2c1=O the AC50 was 43.5 µM (active) and the outcome was “inactive”.
COC(=O)N(C(=O)N1CO[C@@]2(C(=O)OC)Cc3cc(Cl)ccc3C2=N1)c1ccc(OC(F)(F)F)cc1 was tested, and the AC50 was 37.6 µM (active).
In the case of Clc1nc(Cl)nc(Nc2ccccc2Cl)n1, the outcome is reported as “inactive”.
CCCCC(O)(Cn1cncn1)c1ccc(Cl)cc1Cl (stereo not given) was tested, and the AC50 was 87 µM (active).
With COC(=O)NS(=O)(=O)c1ccc(N)cc1 the outcome was “inactive”.
With COc1cc(OC)nc(NC(=O)NS(=O)(=O)c2ncccc2OCC(F)(F)F)n1 the outcome was “inactive”.
With CCCCC(C#N)(Cn1cncn1)c1ccc(Cl)cc1 (stereo not given) the outcome was “inactive”.
N#Cc1c[nH]cc1-c1cccc2c1OC(F)(F)O2 was tested, and the AC50 was 6.17 µM (active).
In the case of CO/N=C(/C1=NOCCO1)c1ccccc1Oc1ncnc(Oc2ccccc2Cl)c1F, the outcome is reported as “inactive”.
For O=P(O)(O)CCCl, the outcome was “inactive”.
In the case of COC(=O)c1c(C(F)F)nc(C(F)(F)F)c(C2=NCCS2)c1CC(C)C, the outcome is reported as “inactive”.
For CN/C(=N\[N+](=O)[O-])NCc1cnc(Cl)s1, the outcome was “inactive”.
In the case of N#CN=C1SCCN1Cc1ccc(Cl)nc1, the outcome is reported as “inactive”.
For CCN(CC)c1nc(C)cc(OP(=S)(OC)OC)n1, the outcome was “inactive”.
For COc1ccc(-c2ccccc2)cc1NNC(=O)OC(C)C, the outcome was “inactive”.
With CCOC(=O)C(C)OC(=O)c1cc(Oc2ccc(C(F)(F)F)cc2Cl)ccc1[N+](=O)[O-] (stereo not given) the outcome was “inactive”.
In the case of CN=C=S, the outcome is reported as “inactive”.
CC1(C)C(C(=O)OC(C#N)c2cccc(Oc3ccccc3)c2)C1(C)C (stereo not given) was tested, and the outcome was “inactive”.
In the case of CC(C)N1C(=O)c2ccccc2NS1(=O)=O, the outcome is reported as “inactive”.
CCN(CC)C(=O)C(C)Oc1cccc2ccccc12 (stereo not given) was tested, and the outcome was “inactive”.
For O=C1C2CC=CCC2C(=O)N1SC(Cl)(Cl)Cl (stereo not given), the outcome was “inactive” and the AC50 was 10.3 µM (active).
C=CCOC(=O)C(C)(C)OC(=O)c1cc(-n2c(=O)cc(C(F)(F)F)n(C)c2=O)ccc1Cl was tested, and the outcome was “inactive”.
N#Cc1c(Cl)cccc1Cl was tested, and the outcome was “inactive”.
With C=C(C)CN(CC)c1c([N+](=O)[O-])cc(C(F)(F)F)cc1[N+](=O)[O-] the AC50 was 0.000117 µM (active).
In the case of Nc1cnn(-c2ccccc2)c(=O)c1Cl, the outcome is reported as “inactive”.
For COP(=S)(OC)Oc1ccc([N+](=O)[O-])c(C)c1, the outcome was “inactive”.
